# Laboratory results from the supplement of paper PMC6555819.
# How the values were obtained:
# Assay in all cases: PBM binding z-score (relative to random genomic background probes); higher = stronger binding; sequences stand for … in GC…GCGATTGACAGCGTAGAATGAAGG
# [1] = system: RARb homodimer (NR concentration 270 nM)
# Summary of the method: (§1)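 Binding z-scores were set against random background probes. The data came from custom Agilent 4×180K protein-binding microarrays carrying double-stranded probes with 34-nt variable regions, incubated 1 h with ligand-free nuclear receptor dimers. Partner-specific antibodies detected binding, and scanned fluorescence was regression-normalized.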
# [2] = system: RARg:RXRa (NR concentration 270 nM, RXRa partner concentration 90 nM)
# Summary of the method: as §1
# [3] = system: RARg homodimer (NR concentration 270 nM)
# Summary of the method: as §1
# [4] = system: RXRa DBDmut IVT, anti-RXR (DBD mutation: RXRa K156A/R161A, NR concentration 90 nM)
# Summary of the method: as §1
# [5] = system: RXRa homodimer (NR concentration 180 nM)
# Summary of the method: as §1
# [6] = system: THRa:RXRa (NR concentration 90 nM, RXRa partner concentration 90 nM)
# Summary of the method: as §1
# [7] = system: THRa homodimer (NR concentration 90 nM)
# Summary of the method: as §1
# [8] = system: VDR:RXRa (NR concentration 270 nM, RXRa partner concentration 90 nM)
# Summary of the method: as §1
# [9] = system: VDR homodimer (NR concentration 270 nM)
# Summary of the method: as §1
Sequence,PBM binding z-score [1],PBM binding z-score [2],PBM binding z-score [3],PBM binding z-score [4],PBM binding z-score [5],PBM binding z-score [6],PBM binding z-score [7],PBM binding z-score [8],PBM binding z-score [9]
AATACAGGGTTATCGTAGGCCAGAGTACGCACAG,1.09,1.52,1.11,0.484,2.28,3.61,0.15,1.61,1.12
TAGACTAGGTCATTCAGGGGCCAGTATAGAAAGC,3.07,5.47,4.47,1.33,2.82,3.29,0.816,2.48,1.63
CAAACTAGGTCACCGGAAGGGCAAAGTCCGCATG,4.57,6.48,5.56,1.21,3.68,3.42,1.7,3.81,1.33
CCTCGGAGGACAACAGGACGTCAGAGCTGCCAGA,0.189,0.272,1.12,0.0264,-0.244,0.648,-0.377,-0.499,-0.354
TCTATTAGTTGAAGGGCAACCGGCGAGTCCGTTT,1.33,0.436,0.37,1.69,0.567,0.217,0.172,0.946,0.963
CTCGAAAGGTCGTGCTCAGGTGATTATACCAAAC,2.98,4.97,4.05,2.27,4.89,3.89,1.39,3.58,1.25
CGTCCAAGGTCAATGCTAAGTCAGTGAAAGCATT,3.83,5.54,6.06,3.39,4.48,3.72,1.98,3.83,2.06
CCTCCGAGGACAACAGGAGGTCAGAGCTGCCAGA,3.75,3.41,3.21,0.726,2.02,3.58,2.36,2.27,1.61
CCGACTGGGGCAAGCTTACCATAACGCACAGCCA,-0.00597,0.179,0.523,0.00515,-0.0329,-0.39,-0.624,-0.753,-0.428
GCTTCTAGATCAAGGTTAAGAAAGACTAAGCTAA,0.106,0.25,0.347,0.0774,0.547,1.16,-0.453,0.384,-0.36
CAAACTACGTCAAGGTCAAAGTCGGTTTGTGCCA,4.2,4.46,4.3,2.66,4.77,3.96,3.63,4.45,4.35
ATCTCTAGGTTAGACTCAGTTCAGTGAAGAACGC,1.37,1.4,1.14,1,0.687,1.52,1.21,1.7,2.48
CGTCCAAGGTCTGAGAGGTCAGTGAATGCCGAGT,3.72,2.97,3.36,0.83,2.29,2.52,1.29,3.29,2.01
GCTCGGAGGACAAGGTCAGCGCTTTGTCCGTAGA,3.72,3.85,4.29,0.531,3.07,3.23,1.82,1.88,0.607
ACAGACAGGTGAGTGAAGGTACCTCAGCTGGACG,-0.44,-0.0299,0.22,-0.86,-0.0741,0.291,-0.575,-0.805,-0.908
TGTCAAAGTTCAAAGGTAACGAAAGTATCCACAC,3.89,6.36,6.02,4.4,7.81,2.97,0.0782,5.07,4.73
TATACAGGGCCAAAGGCCAGAGTACGAATGTCGA,1.12,1.16,1.47,-0.775,0.74,-0.149,-0.814,0.13,0.291
CCTATTAGTTGACCAAAAGGGCAACCGAAGCTCG,3.11,2.31,1.84,0.787,1.09,0.99,0.0968,0.901,0.7
CGTCCAAGGTCAGAAGGTCAGTGAAAGCGACGTG,5.32,7.13,6.77,2.87,5.71,4.12,1.8,4.14,2.18
TCATATAGGAAAAAGGTGAAAGTCGGTGTGGTAA,1.66,0.803,0.339,1.88,1.5,1.11,0.221,1.21,0.152
TCTTGTAGACCAAGCAGGTTAAGAAAGCCTGAGT,0.377,0.0625,-0.186,0.787,0.346,0.395,-0.407,0.582,0.173
CCTTACGGGTCACTGACTGGTTATAGCATTTGGA,3.06,5.04,4.61,1.84,4.93,2.52,0.498,3.11,1.03
CAAACTAGGTCAAGGTCAACGTCGGTTTGTGCCA,5.65,6.16,6.86,2.58,5.91,4.62,4.3,5.02,3.89
ATATGTAGGTAAAGGGTCATTCAGGTTGGTTCGC,4.14,4.11,3.22,2.01,4.98,3.26,1.71,5.54,4.15
CTCGAAAGGTCGGTTGAGGTGAGTCTACGGATAA,2.36,2.73,2.99,1.03,2.34,5.01,1.58,2.45,0.44
CGAACTAGGTCATTGACAGGACAGGGAATAGTAA,2.89,4.58,4.36,2.18,2.59,2.99,1.01,2.12,1.02

Sequence,PBM binding z-score [1],PBM binding z-score [2],PBM binding z-score [3],PBM binding z-score [4],PBM binding z-score [5],PBM binding z-score [6],PBM binding z-score [7],PBM binding z-score [8],PBM binding z-score [9]
TATACAGGGTCGAAGGCCAGAGTACGAATGTCGA,1.26,1.87,1.72,0.491,2.32,1.16,-0.382,1.56,1.23
TGTCAAAGATCAAAGGTAACGTAAGTATCCACAC,0.261,1.26,0.761,-0.668,2.36,1.54,-0.401,0.973,-0.267
CCTACTGGGCCAAGGTCATTAATCAGTCAAAGCA,3.03,3.21,2.99,1.47,2.71,3.1,2.03,2.84,3.22
TATACAGGGTCAGAGGCCAGAGTACGAATGTCGA,3.01,4.21,4.27,1.39,4.32,2.74,0.817,3.24,2.2
TAGCCTAGGGCAGATCGGGCCAGTATACGCTATA,-0.161,0.171,0.578,-1.17,-0.16,2.16,-1.07,-0.562,-0.532
ATATGTAGGTTACATCCGCGTCATTCAGGCTATG,0.571,0.929,1.09,0.366,0.901,0.526,0.124,0.515,0.163
CGTCCAAGGTAATAGGAGGTCAGTGAAGACAGAT,2.88,2.11,2.21,0.17,1.8,3.94,1.27,2.56,1.2
TAGCCTAGGTCATTCAGGGGCCCGTATAGAAAGC,2.42,4.22,3.89,1.39,2.77,3.61,0.839,2.51,1.32
TCTGCTAGGGCAGTTGGTCAGCTAACGAGCTGCC,0.33,-0.0411,0.49,-0.0574,-0.74,-0.754,-0.968,-0.663,-1.08
ACTATTGGTTGACTTAGGGCAACCGATACGACGC,0.788,0.838,0.894,0.419,0.479,1.66,0.213,0.175,-0.0545
ATATGTAAGTTACATCCGGGTCATTCAGGCTATG,2.56,1.71,1.21,1.07,2.15,3.43,2.33,3.56,3.16
TAGCCTAGGTCATTGGGCCAGCATAGTACGCATC,2.94,3.88,4.34,1.49,3.01,2.76,0.613,2.14,0.817
CCTAGTTGGTCAAGATCACACACGCTATAGGTAC,0.785,0.893,1.22,0.493,0.581,0.0913,0.528,0.862,0.699
TCAGACAGGTCAAGGTAACTCAGGTACGCAGTCG,3.61,4.57,4.8,2.07,4.44,3.33,1.49,3.09,0.989
ATCTCAAGGTAAAGATAGTTCAGTGAATGCAAAT,0.976,1.03,1.11,0.292,0.564,1.53,0.311,1.37,0.351
CCGTGTAGGTTATGGGGCATTCAGGCAACGGTGA,1.3,0.81,0.846,-0.509,0.777,0.703,0.635,0.11,0.353
TGAAGGAGGTTATAAGATCAGGGAACGTTGCAAA,0.457,1.11,0.942,-0.654,1.56,0.689,0.0287,0.323,0.219
CATACAGGGTCAGCTAGGCCGGAGTAGGGACGGC,3,4.28,4.35,1.18,3.93,2.78,0.818,3.08,0.84
GCTCGGAGGAGAAGGTCAGAGCTTTGTCCGTAGA,2.4,2.15,2.28,-0.281,2.08,1.15,-0.793,0.324,-0.592
ACCTCTAGGTAAAAGTTCAGTGAATCCCGAGGAT,2.22,1.17,1.56,0.969,1.22,0.914,-0.324,0.859,1.21
TGAATGAGGTTATAGGATCAGGGAACGTTGCAAA,0.349,1.53,0.884,0.852,2.42,2.12,0.489,1.13,0.329
ACTTACGGGTCAACGAGGTTCTAGCACGCGTATA,3.24,5.08,4.31,2.18,5.1,3.34,0.629,6.52,2.01
ATCGAAAGGTCGACGAGGTGAGTAGACACCGTTT,2.83,4.43,3.75,0.736,4.27,3.85,0.861,5.23,0.955
TCTGCTAGGTCAGTTGGTCAACTAACGAGCTGCC,2.71,2.82,3.64,0.186,1.03,1.43,-0.321,0.33,-0.774
AATACAGGGTCATCGTAGGCCAGACTACGCACAG,2.36,5.54,5.13,3.61,6.23,4.74,1.68,5.11,2.65
CCTTACGGGCCACTGACAGGTTATAGCATTTGGA,0.8,0.731,0.737,-0.085,0.326,0.0187,-0.159,-0.202,-0.034
